Assay outcomes from PubChem.
In the library only some 2.8% were active in any assay of this set; here they are far more common.
PI5P4K alpha inh: PI5P4K alpha (human) kinase inhibition. P48426. PI5P4Kalpha enzyme, ADP-Glo luminescence, 60 min; stronger effect = lower value. max response, %. 330,000 compounds, 1.2% hits; active = max response of -50% or lower; inconclusive = between -30% and -50%; inactive = -30% or higher; note: value at the top dose of about 77 µM
Target sequence (P48426 whole entry, looked up): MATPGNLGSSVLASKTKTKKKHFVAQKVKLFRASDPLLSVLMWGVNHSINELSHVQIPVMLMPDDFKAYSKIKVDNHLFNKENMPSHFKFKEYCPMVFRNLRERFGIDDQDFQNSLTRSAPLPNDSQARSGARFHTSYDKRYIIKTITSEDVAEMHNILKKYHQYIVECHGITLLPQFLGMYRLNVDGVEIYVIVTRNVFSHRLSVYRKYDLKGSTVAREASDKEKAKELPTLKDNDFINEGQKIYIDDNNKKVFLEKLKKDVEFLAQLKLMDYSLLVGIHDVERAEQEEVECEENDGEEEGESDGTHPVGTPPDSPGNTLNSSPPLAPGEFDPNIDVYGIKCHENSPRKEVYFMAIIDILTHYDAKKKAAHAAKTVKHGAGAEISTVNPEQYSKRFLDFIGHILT
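qHTS, 1536-well: enzyme/substrate mix, compound by pin tool, 5 microM ATP final; RT 60 min; ADP-Glo reagents 1 (45 min) then 2 (30 min); luminescence.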
Pol kappa inh-1: DNA polymerase kappa (human) inhibition | Q9UBT6 | purified Pol kappa, fluorescent DNA synthesis assay, 10 min | Potency, µM (top dose mostly 107 µM), usual class: inhibitors | 400,000 compounds, 0.53% hits | AID 588579
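Fluorescent qHTS in 1536-well format: enzyme (10 nM) and compound sat 15 min at room temperature before 50 nM substrate (final) was added. Signal taken at 0 and 10 min; no-enzyme buffer wells were negative controls.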
POLI inh: inhibitors of human DNA polymerase iota; AID 588590; 390,000 compounds, 1% hits; Pol iota fluorescent replication assay, 10 min; Potency, µM (top dose mostly 115 µM), actives largely listed as inhibitors
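Fluorescent replication assay read twice, at 0 min and 10 min after adding 50 nM (final) substrate. Enzyme (10 nM) and compounds were first incubated 15 min at room temperature; enzyme-free buffer wells were negative controls.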
WRN inhibitor: blocks human WRN helicase. WRN helicase unwinding, fluorescent forked duplex, kinetic. Potency, µM (top dose mostly 114 µM), actives largely listed as inhibitors. 360,000 compounds, 0.46% hits. AID 651768; note: nearly all actives have a fitted effect of over 55% in size
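WRN at 20 nM final preincubated with compound 15 min at room temperature; reaction started with 100 nM fluorophore/quencher forked duplex oligonucleotide and 2 mM ATP final. Unwinding followed kinetically by red fluorescence (ex 525, em 598 nm).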
POLB inh: blocks human DNA polymerase beta activity; AID 485314; Potency, µM (doses to about 114 µM), most hits filed as inhibitors; P06746; Pol beta primer extension/strand displacement, fluorescence kinetic; 340,000 compounds, 1.3% hits
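Pol beta (10 nM) and compounds were preincubated 15 min at room temperature, then 50 nM substrate (final) started primer extension/strand displacement. Reads were taken at 0 and 10 min; concentration-response data were fitted to a four-parameter Hill equation.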
Pol eta inh-1: inhibitors of human DNA polymerase eta | Q9Y253 | recombinant Pol eta, fluorescent DNA replication assay | Potency, µM (series often up to 114 µM), actives largely listed as inhibitors | 390,000 compounds, 1.2% hits
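Fluorescent replication assay: 50 nM final substrate added after a 15 min room-temperature compound preincubation with 10 nM enzyme. Signal taken at 0 min and again at 10 min.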
GALK inh confirm: confirmation of human galactokinase (GALK) inhibitors | shares compounds with Pol eta inh-1 | purified GALK, Kinase-Glo ATP depletion luminescence | AID 2015 | Potency, µM (top dose mostly 115 µM), most hits filed as inhibitors | 150 compounds, 70% hits
Redox cycling: counter-screen for GALK inhibitors: redox cycling H2O2 generation; shares compounds with Pol eta inh-1; Phenol red-HRP H2O2 redox cycling, absorbance 600 nm; Potency, µM (titrated, usually from 115 µM), usual class: inhibitors; 150 compounds, 40% hits; AID 2035
HEK293 tox: reduces HEK-293 cell viability in GALK counter-screen. shares compounds with Pol eta inh-1. Potency, µM (highest dose often 46.1 µM), most hits filed as inhibitors. 170 compounds, 10% hits. HEK-293 viability, ATP luminescence (CellTiter-Glo), 24/48 h
Pol kappa inh-2: Pol kappa (human) inhibition, cherry-pick confirmation. shares compounds with Pol eta inh-1. purified Pol-kappa, fluorescent strand-displacement substrate. Potency, µM, most hits filed as inhibitors. 920 compounds, 76% hits. AID 720501
Pol eta inh-2: confirmation of human DNA polymerase eta inhibitors; shares compounds with Pol eta inh-1; Pol eta primer extension, TAMRA/BHQ fluorescence, 10 min; Potency, µM, hits mostly inhibitors; 2,600 compounds, 64% hits
Large screens that a line does not name were inactive (follow-up assays come after a bar, where shown). Unless noted, calls come from the whole dose curve; as a rule, active = well fitted curve in the direction sought with a large enough effect; inconclusive = small, poorly fitted or top-dose-only effect, or another doubt; inactive = no such curve, though single readings can be large; an effect the other way counts as inactive or inconclusive.

O=c1[nH]c(Nc2ccccc2)cc2ccccc12	POLI inh 11.2µM, Pol eta inh-1 inconclusive | GALK inh confirm 42.1µM | Redox cycling 21.1µM | HEK293 tox inactive
COc1ccc(CN2[C@@H](CC(C)=O)c3ccc(/C=C/C(C)=O)cc3S2(=O)=O)cc1	POLI inh inconclusive, Pol eta inh-1 inconclusive (no result: POLB inh)
Cc1ccc(C)c(OCC(=O)Nc2nonc2NC(=O)COc2cc(C)ccc2C)c1	POLI inh inconclusive (no result: PI5P4K alpha inh)
O=c1[nH]c(Nc2ccccc2)cc2cc(Br)ccc12	Pol kappa inh-1 inconclusive, POLI inh inconclusive, Pol eta inh-1 39.8µM (no result: POLB inh) | Pol eta inh-2 inconclusive
CC(=C/c1ccco1)/C=N/NC(=O)Cc1cccn1C	Pol kappa inh-1 inconclusive, POLI inh 56µM, Pol eta inh-1 inconclusive | Pol kappa inh-2 42
COc1cccc(OCCOc2ccc(/C=C3/SC(=S)NC3=O)cc2)c1	PI5P4K alpha inh -84.9, POLI inh inconclusive, WRN inhibitor inconclusive, POLB inh 10µM, Pol eta inh-1 28.2µM | Pol kappa inh-2 inconclusive | Pol eta inh-2 84.9
O=C(N/N=C/c1ccncc1)c1cccs1	none
COc1ccccc1NC(=O)Cc1nnc(SCC(=O)NC2CCCCC2)n1C	none
CCSc1nnc(NC(=O)c2ccco2)s1	none
O=c1[nH]c(/C=C/c2cccc([N+](=O)[O-])c2)c([N+](=O)[O-])c(=O)[nH]1	PI5P4K alpha inh -67, POLI inh inconclusive, Pol eta inh-1 25µM | GALK inh confirm 38µM | Redox cycling inactive | HEK293 tox inactive
O=C(O)c1ccc(N/N=C/c2cc3ccccc3nc2Cl)cc1	Pol eta inh-1 45µM | Pol eta inh-2 inconclusive
COc1cc2nc(Nc3ccc(C)c(C)c3)nc(N)c2cc1OC	PI5P4K alpha inh inconclusive, WRN inhibitor inconclusive, POLB inh inconclusive, Pol eta inh-1 inconclusive
COc1c(O)cc2c(c1O)C1OC(CO)C(O)[C@H](O)[C@H]1OC2=O (stereo partly drawn)	none (no result: PI5P4K alpha inh, POLI inh, WRN inhibitor, POLB inh, Pol eta inh-1)
CCOc1ccccc1OCC(=O)NCc1ccco1	Pol kappa inh-1 inconclusive, POLI inh 20µM, WRN inhibitor inconclusive, POLB inh 28µM, Pol eta inh-1 79µM (no result: PI5P4K alpha inh) | Pol eta inh-2 inconclusive
CCC1(c2ccc(OC)cc2)NC(=O)N(C)C1=O (stereo not drawn)	none (no result: PI5P4K alpha inh, POLI inh, WRN inhibitor, POLB inh, Pol eta inh-1)
CC(=O)Oc1cc(C(=O)OCC(=O)NC23CC4CC(CC(C4)C2)C3)cc(OC(C)=O)c1OC(C)=O	PI5P4K alpha inh inconclusive, Pol kappa inh-1 17.8µM, POLI inh inconclusive, WRN inhibitor 14.1µM, Pol eta inh-1 3.16µM (no result: POLB inh) | Pol kappa inh-2 8.44 | Pol eta inh-2 9.53
CCC(C)N1C(=O)/C(=C/c2c(NCCCOC(C)C)nc3c(C)cccn3c2=O)SC1=S (stereo not drawn)	POLB inh 28µM, Pol eta inh-1 22µM
Cc1cc(C)cc(NC(=O)CCc2c(C)nc3c(c2C)c(=O)n(C)c(=O)n3C)c1	none (no result: PI5P4K alpha inh, WRN inhibitor)
